Screen size: about 5,500 compounds; about 2,000 (36%) were called active. About 18% were inconclusive and are not listed. Rule as the data show it: active = normalized growth mostly below about 0.91 (no sharp cut-off); inconclusive = no clear call, values can overlap the other calls; inactive = mostly above about 0.92. This is one part of the list.
Assay: chemical genetic growth profiling, strain panel (AID 1159580);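 also: tested at 20 µM; growth read once vehicle control cultures reached saturation at 30 °C; 1 = growth at the plate median or of vehicle wells; lower values mean less growth of the strain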
Conditions: S. cerevisiae deletion strains, growth OD

Measured: normalized growth

CC[C@H](C)C(=O)O[C@H]1CCC=C2C=C[C@H](C)C(CCC3C[C@@H](O)CC(=O)O3)[C@H]21 (stereo partly drawn)
active: locus YAL021C, strain ccr4, active compounds read low 0.894 | locus YDR137W, strain rgp1, active compounds read low 1.39 [resistant] | locus YKL009W, strain mrt4, active compounds read low 0.864 | locus YLR262C, strain YPT6 (second series), active compounds read low 1.22 [resistant]
inactive: locus YAL026C, strain drs2, active compounds read low 1.02 | locus YAL030W, strain snc1, active compounds read low 0.997 | locus YBL061C, strain skt5, active compounds read low 1.01 | locus YBR009C, strain hhf1, active compounds read low 1 | locus YBR021W, strain FUR4, active compounds read low 0.958 | locus YBR023C, strain chs3, active compounds read low 1.01 | locus YBR171W, strain sec66, active compounds read low 1.02 | locus YBR229C, strain ROT2, active compounds read low 0.983 | locus YBR231C, strain swc5, active compounds read low 0.95 | locus YBR279W, strain paf1, active compounds read low 1 | locus YCL011C, strain gbp2, active compounds read low 1.01 | locus YCL016C, strain dcc1, active compounds read low 0.997 | locus YCL029C, strain bik1, active compounds read low 0.969 | locus YCL061C, strain MRC1, active compounds read low 1 | locus YCL069W, strain vba3, active compounds read low 1 | locus YCR088W, strain abp1, active compounds read low 1.01 | locus YDL005C, strain med2, active compounds read low 0.988 | locus YDL035C, strain GPR1, active compounds read low 0.981 | locus YDL040C, strain nat1, active compounds read low 1 | locus YDL074C, strain BRE1, active compounds read low 0.957 | locus YDL101C, strain DUN1, active compounds read low 0.989 | locus YDL134C, strain PPH21, active compounds read low 1.01 | locus YDL185W, strain tfp1, active compounds read low 0.978 | locus YDL192W, strain arf1, active compounds read low 0.972 | locus YDR001C, strain nth1, active compounds read low 1 | locus YDR069C, strain doa4, active compounds read low 1.01 | locus YDR101C, strain arx1, active compounds read low 0.974 | locus YDR150W, strain NUM1, active compounds read low 0.997 | locus YDR159W, strain sac3, active compounds read low 1.04 | locus YDR162C, strain NBP2, active compounds read low 0.987 | locus YDR195W, strain ref2 1 | locus YDR297W, strain sur2, active compounds read low 1 | locus YDR318W, strain mcm21, active compounds read low 0.992 | locus YDR334W, strain swr1, active compounds read low 0.997 | locus YDR335W, strain msn5, active compounds read low 0.999 | locus YDR388W, active compounds read low 0.981 | locus YDR392W, strain spt3, active compounds read low 0.989 | locus YDR502C, strain sam2, active compounds read low 1.02 | locus YEL003W, strain gim4, active compounds read low 1.02 | locus YEL037C, strain rad23, active compounds read low 1 | locus YEL061C, strain CIN8 (second series), active compounds read low 0.999 | locus YEL061C, strain CIN8, active compounds read low 0.99 | locus YER015W, strain faa2, active compounds read low 1.01 | locus YER016W, strain bim1, active compounds read low 0.999 | locus YER110C, active compounds read low 0.968 | locus YER111C, strain swi4, active compounds read low 0.995 | locus YER155C, strain BEM2 (second series), active compounds read low 1.02 | locus YER155C, strain BEM2, active compounds read low 0.967 | locus YER167W, strain BCK2, active compounds read low 0.99 | locus YFR010W, strain ubp6, active compounds read low 1.03 | locus YGL078C, strain dbp3, active compounds read low 0.971 | locus YGL086W, strain mad1, active compounds read low 0.956 | locus YGL167C, strain pmr1, active compounds read low 0.996 | locus YGL173C, strain kem1, active compounds read low 1.01 | locus YGL227W, strain vid30, active compounds read low 1 | locus YGL240W, strain doc1, active compounds read low 1.02 | locus YGL248W, strain PDE1, active compounds read low 0.998 | locus YGL253W, strain hxk2, active compounds read low 1.01 | locus YGR135W, strain pre9, active compounds read low 1 | locus YGR252W, strain gcn5, active compounds read low 1.03 | locus YHR013C, strain ard1, active compounds read low 0.947 | locus YHR027C, strain rpn1, active compounds read low 1.02 | locus YHR030C, strain SLT2, active compounds read low 0.982 | locus YHR079C, strain IRE1 (second series), active compounds read low 0.98 | locus YHR094C, strain hxt1, active compounds read low 0.981 | locus YHR129C, strain ARP1, active compounds read low 0.987 | locus YHR142W, strain chs7, active compounds read low 1.01 | locus YHR200W, strain rpn10, active compounds read low 0.978 | locus YIL066C, strain RNR3, active compounds read low 0.989 | locus YIL073C, strain SPO22, active compounds read low 0.975 | locus YIL125W, strain kgd1, active compounds read low 0.99 | locus YIR030C, strain dcg1, active compounds read low 0.981 | locus YJL092W, strain hpr5, active compounds read low 1.01 | locus YJL095W, strain BCK1 (second series), active compounds read low 1.01 | locus YJL095W, strain BCK1, active compounds read low 1.03 | locus YJL115W, strain asf1, active compounds read low 1 | locus YJL129C, strain trk1, active compounds read low 1.04 | locus YJL134W, strain LCB3, active compounds read low 0.977 | locus YJL154C, strain vps35, active compounds read low 1 | locus YJL164C, strain tpk1, active compounds read low 1.01 | locus YJL166W, strain qcr8, active compounds read low 1.02 | locus YJL168C, strain set2, active compounds read low 0.975 | locus YJL187C, strain SWE1 (second series), active compounds read low 0.994 | locus YJL187C, strain SWE1, active compounds read low 1 | locus YJR043C, strain POL32, active compounds read low 0.978 | locus YKL068W, active compounds read low 0.987 | locus YKL085W, strain MDH1 (second series), active compounds read low 0.966 | locus YKL085W, strain MDH1, active compounds read low 0.966 | locus YKL160W, strain elf1, active compounds read low 1.01 | locus YKL190W, strain CNB1, active compounds read low 0.993 | locus YKR001C, strain vps1, active compounds read low 0.973 | locus YKR026C, strain gcn3, active compounds read low 0.981 | locus YKR091W, strain srl3, active compounds read low 1 | locus YLL001W, strain dnm1, active compounds read low 1.01 | locus YLL026W, active compounds read low 1.01 | locus YLL041C, strain sdh2, active compounds read low 1 | locus YLR027C, strain aat2, active compounds read low 1.01 | locus YLR039C, strain RIC1, active compounds read low 1.15 | locus YLR058C, strain SHM2, active compounds read low 0.989 | locus YLR102C, strain apc9, active compounds read low 0.973 | locus YLR221C, strain rsa3, active compounds read low 1.02 | locus YLR258W, strain gsy2, active compounds read low 1.01 | locus YLR262C, strain YPT6, active compounds read low 1.07 | locus YLR268W, strain sec22, active compounds read low 0.954 | locus YLR320W, strain mms22, active compounds read low 1.02 | locus YLR330W, strain CHS5, active compounds read low 0.991 | locus YLR342W, strain FKS1 (second series), active compounds read low 1.03 | locus YLR342W, strain FKS1, active compounds read low 1.01 | locus YLR357W, strain rsc2, active compounds read low 1.01 | locus YLR370C, strain arc18, active compounds read low 1 | locus YLR371W, strain rom2, active compounds read low 0.955 | locus YLR384C, strain iki3, active compounds read low 1.01 | locus YLR418C, strain cdc73, active compounds read low 1 | locus YML016C, strain PPZ1, active compounds read low 0.999 | locus YML032C, strain rad52, active compounds read low 1.03 | locus YML120C, strain ndi1, active compounds read low 1.02 | locus YML124C, strain tub3, active compounds read low 0.983 | locus YMR058W, strain fet3, active compounds read low 1.01 | locus YMR078C, strain ctf18, active compounds read low 0.997 | locus YMR125W, strain sto1, active compounds read low 1.02 | locus YMR129W, active compounds read low 1 | locus YMR205C, strain PFK2, active compounds read low 1.01 | locus YMR223W, strain ubp8, active compounds read low 0.995 | locus YMR231W, strain pep5, active compounds read low 0.996 | locus YMR307W, strain GAS1, active compounds read low 1.07 | locus YNL067W, strain RPL9B, active compounds read low 1 | locus YNL071W, strain lat1, active compounds read low 1 | locus YNL209W, strain ssb2, active compounds read low 1.02 | locus YNL233W, strain BNI4, active compounds read low 1.01 | locus YNL248C, strain rpa49, active compounds read low 1.02 | locus YNL250W, strain rad50, active compounds read low 0.977 | locus YNL271C, strain bni1, active compounds read low 0.977 | locus YNL298W, strain CLA4, active compounds read low 0.968 | locus YNL307C, strain MCK1, active compounds read low 0.978 | locus YNL322C, strain KRE1 (second series), active compounds read low 1.01 | locus YNL322C, strain KRE1, active compounds read low 0.989 | locus YNR049C, strain mso1, active compounds read low 1.01 | locus YNR052C, strain pop2, active compounds read low 0.966 | locus YOL012C, strain htz1 0.865 | locus YOL147C, strain pex11, active compounds read low 0.994 | locus YOR001W, strain rrp6, active compounds read low 1.01 | locus YOR061W, strain CKA2, active compounds read low 0.985 | locus YOR069W, strain VPS5, active compounds read low 0.981 | locus YOR070C, strain gyp1, active compounds read low 1.02 | locus YOR080W, strain dia2, active compounds read low 1 | locus YOR083W, strain WHI5, active compounds read low 1.01 | locus YOR106W, strain vam3, active compounds read low 1.04 | locus YOR136W, strain idh2, active compounds read low 0.977 | locus YOR144C, strain elg1, active compounds read low 0.977 | locus YOR184W, strain ser1, active compounds read low 0.957 | locus YOR265W, strain rbl2, active compounds read low 1 | locus YOR270C, strain vph1, active compounds read low 0.999 | locus YOR290C, strain snf2, active compounds read low 0.991 | locus YOR316C, strain cot1, active compounds read low 0.983 | locus YPL051W, strain arl3, active compounds read low 1.02 | locus YPL078C, strain atp4, active compounds read low 1.01 | locus YPL106C, strain sse1, active compounds read low 1.06 | locus YPL240C, strain hsp82, active compounds read low 1.01 | locus YPL241C, strain CIN2, active compounds read low 0.981 | locus YPR119W, strain clb2, active compounds read low 0.979 | locus YPR141C, strain kar3, active compounds read low 0.963 | locus YPR163C, strain tif3, active compounds read low 0.992 | locus YPR167C, strain met16, active compounds read low 1 | strain wtn01, active compounds read low 0.935
